{"source": "ChEMBL document CHEMBL3433997", "about": "“St. Jude Leishmania screening dataset” (2016)", "data": [{"target": "Solute carrier family 2, facilitated glucose transporter member 1 (Homo sapiens) (UniProt P11166)", "sequence (P11166 whole entry)": "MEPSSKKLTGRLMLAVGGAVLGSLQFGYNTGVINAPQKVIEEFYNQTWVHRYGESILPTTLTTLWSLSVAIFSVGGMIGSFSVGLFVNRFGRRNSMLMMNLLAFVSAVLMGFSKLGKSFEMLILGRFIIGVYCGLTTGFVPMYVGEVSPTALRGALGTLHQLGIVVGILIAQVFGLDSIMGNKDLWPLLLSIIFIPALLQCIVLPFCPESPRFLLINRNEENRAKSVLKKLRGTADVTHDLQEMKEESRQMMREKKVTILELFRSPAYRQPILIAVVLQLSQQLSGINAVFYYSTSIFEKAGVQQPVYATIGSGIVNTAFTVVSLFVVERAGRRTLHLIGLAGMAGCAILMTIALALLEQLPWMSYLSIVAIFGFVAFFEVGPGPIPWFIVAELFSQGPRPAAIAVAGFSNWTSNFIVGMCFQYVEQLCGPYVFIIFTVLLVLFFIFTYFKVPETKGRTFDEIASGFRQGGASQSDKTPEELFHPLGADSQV", "test": "ST_JUDE_LEISH: Cytotoxicity at 2uM final concentration against transgenic Leishmania Mexicana promastigotes LmGLUT1 that are glucose transport deficient and complemented with the human glucose transporter GLUT1. Activity is measured by DNA content using SYBR green in vitro", "assay_type": "functional", "units": {"inhibition": "%"}, "values": [{"compound": "c1ccc(CN2CCc3cc4nccc(N5CCNCC5)c4cc32)cc1", "inhibition": -3.94}, {"compound": "COc1ccc2nccc([C@@H](O)CN3CCC(NCc4cc5c(F)ccc(F)c5[nH]4)CC3)c2n1", "inhibition": 87.9}, {"compound": "CC(=O)Nc1cccc(/C=C/C(=O)N2CCC(N3CCCCC3)CC2)c1", "inhibition": 2.23}, {"compound": "CON(CCCN(C)C)C(=N)N", "inhibition": 0.55}, {"compound": "COc1ccc2nccc([C@@H](O)CN3CCC(NCc4ccc5c(c4)sc(=O)n5C)CC3)c2c1", "inhibition": -0.15}, {"compound": "NCCCN(Cc1ccc(Cl)c(Cl)c1)C(=O)Nc1ccc(Cl)c(Cl)c1", "inhibition": 14.3}, {"compound": "O=C(/C=C/c1ccc(Br)cc1)NCCCCCN1CCC(c2c[nH]c3ccccc23)CC1", "inhibition": 25.2}, {"compound": "Cc1cc(C)c2cc(CNCCCNc3nc4ccccc4[nH]3)[nH]c2c1", "inhibition": 1.11}, {"compound": "CC(C)(C)c1ccc(CN2CCCCC(NC(=O)c3cc(-c4ccccc4Cl)cs3)C2)cc1", "note": "(stereo unspecified)", "inhibition": 2.83}, {"compound": "Cc1c[nH]c(CCNC(=O)c2cc(-c3ccc(Cl)cc3)cs2)n1", "inhibition": 2.64}, {"compound": "C=CCOc1ccc(CNC2CCN(Cc3ccccc3)CC2)cc1Br", "inhibition": 2.99}, {"compound": "CCN1CCC(N(Cc2ccc(-c3ccc(C(F)(F)F)cc3)cc2)C(=O)Cn2c(SCc3cccc(F)c3F)cc(=O)c3ccccc32)C1", "note": "(stereo unspecified)", "inhibition": 0.27}, {"compound": "CCN(CCCN1CCCCC1)c1cc(C)nc(Nc2cc(C(F)(F)F)ccc2C)n1", "inhibition": -1.35}, {"compound": "CCOc1cccc(C2c3c(oc4ccccc4c3=O)C(=O)N2CCN(CC)CC)c1", "note": "(stereo unspecified)", "inhibition": 4.85}, {"compound": "CC(C)(C)c1cc([N+](=O)[O-])cc(C(=O)Nc2ccccc2C(F)(F)F)c1O", "inhibition": 0.47}, {"compound": "CCc1cn(CCS(C)(=O)=O)c2ccc(C(=O)N[C@@H](Cc3ccccc3)[C@H](O)CNC(C)(C)CCCC(C)C)cc12", "inhibition": 5.26}]}]}
